PubChem BioAssay AID504332 (National Center for Advancing Translational Sciences (NCATS), 2011)
Among all 350,000 compounds or so, about 31,000 (8.9%) were called active. Inconclusive results (about 15%) are left out. Calls follow the shape of the dose curve; as a rule, active = well fitted inhibition curve with a large enough effect; inconclusive = small, poorly fitted or top-dose-only effect; inactive = no such curve, though single readings can be large or run the other way. The full list was thinned out, with actives kept by preference.

biological target: Histone-lysine N-methyltransferase EHMT2 (Homo sapiens) (UniProt Q96KQ7); test: qHTS Assay for Inhibitors of Histone Lysine Methyltransferase G9a; conditions: G9a H3K9 monomethylation, AlphaScreen, 2 h; series mostly up to 59 µM; activity, negative = inhibition: at the top concentration; also: nearly all actives have a fitted effect of over 75% in size
From the text: Methylated lysines, on the N-terminal tails of histone proteins serve as epigenetic markers to recruit factors that can then modify local chromatin structure to lead to functional consequences. G9a and other members of the SUV39 family of the SET domain-containing superfamily of histone lysine methyltransferases (HMT) have been identified to specifically methylate Lys9 of histone H3 (H3K9). G9a catalyzes the mono- and di-methylation of H3K9 in mammalian euchromatic regions, where the resulting H3K9me2 is indicative of transcriptional repression. […] The inhibition of G9a will result in transcriptional activation and work synergistically with DNA methyltransferase and histone deacetylase inhibitors, to kill cancer cells. This qHTS assay for identification of G9a inhibitors is a chemiluminescence based AlphaScreen (PerkinElmer). Methylation of biotinylated-histone peptide is measured through specific antibody-based detection, in conjunction with streptavidin-coated donor and anti-IgG antibody-coated acceptor beads. The method is particularly well suited for detection of inhibitors acting by the desired histone peptide competitive mechanism and is applicable to testing other HMTs. Although AlphaScreen has significant advantages with its utility in a variety of epigenetic target assays, the primary screening data provided in this deposition should be used with caution due to the prevalence of screening artifacts. An AlphaScreen counterscreen is highly recommended to be run against any putative actives to eliminate non specific artifacts. Alternatively, one can use other AlphaScreen assays in PubChem to filter out promiscuous hits. Quinn et al. A chemiluminescence-based method for identification of histone lysine methyltransferase inhibitors. Mol Biosyst 6(5): 782-8. 2010. PMID: 20567762 [2] Baell,Holloway. New substructure filters for removal of pan assay interference compounds (PAINS) from screening libraries and for their exclusion in bioassays. J Med Chem. 53(7):2719-40. 2010. PMID: 20131845 NIH Molecular Libraries Probe Production Network [MLPCN] NIH Chemical Genomics Center [NCGC] Structural Genomics Consortium (SGC) NIH Grant: 5U54 MH084681-02
To each well of a 1,536w plate, 2ul of HMT enzyme (final 20nM) were added, using a nanoliter dispenser. The G9a- and GLP-inhibitor BIX-01294 (CID: 25150857) are used as an intraplate control, with a 16-point titration in duplicate. A Kalypsys pin-tool transferred 23nl of library compound solution in DMSO to each well. Following a 15 min incubation of enzyme with compounds at room temperature, 1ul mixture of b-H3K9 peptide substrate (final 500nM) and SAM cofactor (final 20uM) were added. Reactions were allowed to proceed at room temperature for 2 hours. Methylated b-H3K9 peptide product was detected with 0.5 ug/mL rabbit polyclonal anti-monomethyl histone H3K9 antibody (Abcam Inc., Cambridge, MA) and 20 ug/mL each streptavidin-coated donor and anti-rabbit IgG acceptor AlphaScreen beads. Antibody and beads were added in a 1ul dispense, for a final volume of 4ul, and plates were incubated, protected from the light, for 10 min at room temperature. Microplates were then read on an EnVision multilabel plate reader using the 1,536 plate HTS AlphaScreen aperture (excitation time 80 ms, measurement time 240 ms).
% is scaled to controls: 0 for no effect and ±100 for the full control effect; potency is read from the fitted curve at half-maximal effect.

Sequence of Histone-lysine N-methyltransferase EHMT2 (Homo sapiens) (Q96KQ7 913-1193 limits assumed): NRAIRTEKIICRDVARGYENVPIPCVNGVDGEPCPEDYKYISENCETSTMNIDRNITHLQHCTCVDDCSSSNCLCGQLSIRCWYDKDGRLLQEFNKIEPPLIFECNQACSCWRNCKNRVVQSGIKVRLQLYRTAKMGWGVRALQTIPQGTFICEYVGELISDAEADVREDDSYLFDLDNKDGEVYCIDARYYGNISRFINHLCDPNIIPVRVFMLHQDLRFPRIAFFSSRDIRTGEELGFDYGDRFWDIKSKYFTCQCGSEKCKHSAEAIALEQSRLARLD

Row | SMILES | activity, negative = inhibition | Potency
1 | Fc1ccccc1N=C1Nc2cccc3cccc1c23 | 2.38% [at 102 µM] (inactive) | –
2 | Cc1ccc(OCC(=O)N2CCN(S(=O)(=O)c3ccc(Cl)s3)CC2)cc1C | 6.17% [at 2.33 µM] (inactive) | –
3 | Cc1nn(Cc2ccccc2)c(C)c1C(=O)NCCCN1CCCC1=O | 10.5% [at 12.7 µM] (inactive) | –
4 | C[C@@H]1O[C@@H](OC[C@H]2O[C@@H](Oc3c(-c4ccc(O)cc4)oc4cc(O)cc(O)c4c3=O)[C@H](O)[C@@H](O)[C@@H]2O)[C@H](O)[C@H](O)[C@H]1O | 4.77% [at 12.7 µM] (inactive) | –
5 | CC1CCN(c2nc3ccc(C(=O)N4CCN(c5ccccc5)CC4)cc3s2)CC1 | -31.4% (inactive) | –
6 | O=C(CN1CCN(S(=O)(=O)c2ccc(F)cc2)CC1)NC1CC1 | 6.21% [at 102 µM] (inactive) | –
7 | CC1(C)Cc2c(sc3nc(SCC(=O)NCc4ccccc4)n(-c4ccccc4)c(=O)c23)CS1 | 13.5% [at 102 µM] (inactive) | –
8 | NC(=O)Cc1ccc2c(c1)[nH]c1ccccc12 | 15.3% [at 102 µM] (inactive) | –
9 | Cc1ccc(-n2c3nc(=O)[nH]c(=O)c-3cc3c(Cl)cccc32)cc1 | 0.296% (inactive) | –
10 | COc1ccc(S(=O)(=O)N(C)CC(=O)N2CCCC2)cc1Cl | -5.71% [at 102 µM] (inactive) | –
11 | O=C(NN1C(=O)C2C3C=CC(O3)C2C1=O)c1ccncc1 (stereo unspecified) | – | 44.7 µM (active)
12 | Oc1ccc2ccccc2c1C=Nc1ccccc1 | – | 2.51 µM (active)
13 | CC(C)N(C(=O)CN1CCN(S(=O)(=O)c2ccc(Br)s2)CC1)C(C)C | 17.1% [at 2.33 µM] (inactive) | –
14 | CCc1cccc(C)c1NC(=O)COC(=O)CC1CCCC1 | -5.82% [at 102 µM] (inactive) | –
15 | CCN1C(=O)c2ccccc2Sc2ccc(NC(=O)Cc3ccc(OC)cc3)cc21 | 10.7% (inactive) | –
16 | Cc1cc(Cl)ccc1OCC(=O)N(Cc1ccc(N(C)C)cc1)C1CCS(=O)(=O)C1 (stereo unspecified) | – | 10 µM (active)
17 | Cc1cc(-c2ccc(C)c(S(=O)(=O)Nc3ccc(S(N)(=O)=O)cc3)c2)on1 | -5.1% [at 102 µM] (inactive) | –
18 | O=C(CN1CCN(c2ccccn2)CC1)Nc1ccc(Br)cc1 | 9.66% [at 102 µM] (inactive) | –
19 | Brc1cccc(-c2nnn3c2nc(NC2CCCCC2)c2ccccc23)c1 | 14.7% (inactive) | –
20 | COC(=O)c1cc(-c2cccs2)nc2ccccc12 | 17% [at 2.33 µM] (inactive) | –
21 | Cc1nnnn1/C(=C\c1ccccc1)C(=O)OCC(=O)N1CC2(C)CC1CC(C)(C)C2 (stereo unspecified) | -22.1% (inactive) | –
22 | CCCCn1c(N)c(N(CC(C)C)C(=O)c2cccc(S(=O)(=O)N3CCN(C(C)=O)CC3)c2)c(=O)[nH]c1=O | -7.91% [at 102 µM] (inactive) | –

Row | SMILES | activity, negative = inhibition | Potency
23 | Cc1ccc(S(=O)(=O)c2nc(-c3cccs3)oc2NCc2cccnc2)cc1 | – | 25.1 µM (active)
24 | COC(=O)c1ccc(Sc2ccc(F)cc2)c(N)c1 | – | 28.2 µM (active)
25 | Cc1ccccc1-c1cc(C(=O)NCc2cccs2)n(CC2CC(c3cccnc3)=NO2)n1 (stereo unspecified) | -0.783% [at 0.501 µM] (inactive) | –
26 | CN(Cc1ccccc1)C(=O)c1cn(C)c2ccc(S(=O)(=O)N3CCCCC3)cc2c1=O | -1.71% (inactive) | –
27 | N#CC1(NC(=O)COc2ccc3oc4ccccc4c3c2)CCCCC1 | -2.61% (inactive) | –
28 | CCOC(=O)/C=c1\s/c(=C\c2ccccc2OC)c(=O)n1CC(=O)N1CCOCC1 | -18.7% [at 102 µM] (inactive) | –
29 | COC(=O)c1ccc(NC(=S)Nc2cccc(C)n2)cc1 | -9.29% [at 12.7 µM] (inactive) | –
30 | CC(C)(C)NC(=O)CSc1nc(-c2ccc(F)cc2)cc(C(F)(F)F)n1 | -8.07% (inactive) | –
31 | CNC(=O)CSc1nnc(CCc2ccccc2)n1-c1ccccc1 | -17.5% (inactive) | –
32 | CCCCOc1ccc(CSC(=N)N)cc1[N+](=O)[O-] | 7.15% [at 12.7 µM] (inactive) | –
33 | COc1ccc(NC(=O)C2CCN(c3ccc(Sc4ccc(C)cc4)nn3)CC2)c(OC)c1 | -3.36% (inactive) | –
34 | CCOc1cccc2sc(N3CCN(C(=O)C4CC4)CC3)nc12 | -15.9% (inactive) | –
35 | CCCCCn1c(CCNC(=O)c2ccc(F)cc2)nc2ccccc21 | 5.58% (inactive) | –
36 | Cc1cc(/C=N/Nc2ccc([N+](=O)[O-])cn2)c(C)n1-c1cccc(C(=O)O)c1 | – | 15.8 µM (active)
37 | N#Cc1ccsc1NC(=O)CN1CCN(S(=O)(=O)c2cc(Cl)ccc2Cl)CC1 | – | 50.1 µM (active)
38 | COC(=O)C1=C(C)NC(=O)/C1=C/c1ccc(CNS(=O)(=O)c2ccc(C)cc2)o1 | – | 50.1 µM (active)
39 | O=C(NCc1ccc(Cl)cc1)C(=O)NCC1CCCN1S(=O)(=O)c1cccs1 (stereo unspecified) | 1.44% [at 102 µM] (inactive) | –
40 | Cc1ccc(NC2(C#N)C(=O)Nc3ccccc32)cc1 (stereo unspecified) | -25.6% [at 2.33 µM] (inactive) | –
41 | Oc1ccc(-n2nnnc2SCc2c(F)cccc2Cl)cc1 | 5.84% [at 102 µM] (inactive) | –
42 | Cc1cc(NC(=O)c2cccc(Cl)c2)ccc1-c1cc2ccccc2oc1=O | – | inactive
43 | CCN(CC)P(=O)(/C(Cl)=C\Nc1c(C)n(C)n(-c2ccccc2)c1=O)N(CC)CC | – | 31.6 µM (active)
44 | Cc1ccc(C)c(Cn2c(C(=O)O)c(CNCc3cccs3)c3ccccc32)c1 | -1.51% (inactive) | –

Row | SMILES | activity, negative = inhibition | Potency
45 | O=C(CSc1nc(Nc2ccccc2)nc(N2CCOCC2)n1)Nc1cc(Cl)ccc1O | – | 50.1 µM (active)
46 | Cc1cc([N+](=O)[O-])c(N2CCC[C@@H]2C(=O)O)c([N+](=O)[O-])c1 | 9.82% (inactive) | –
47 | CC1(C)CC(=O)C(C=NCCN2CCN(C(=S)Nc3cccc(Cl)c3)CC2)=C(O)C1 | -2.18% [at 0.501 µM] (inactive) | –
48 | COC(=O)c1cn(CC(=O)NCc2cccs2)c2ccccc12 | 23% (inactive) | –
49 | O=C(COC(=O)C1CC2CCCC(C1)C2=O)NC(=O)c1ccccc1 (stereo unspecified) | -4.63% [at 12.7 µM] (inactive) | –
50 | O=C(CN1CCN(S(=O)(=O)c2cccc(Cl)c2)CC1)N1CCCCC1 | 6.11% [at 12.7 µM] (inactive) | –
51 | Cc1cccc(-n2ncc(C(=O)N3CCN(c4ccc(Cl)cc4)CC3)c2C2CCN(C(=O)OC(C)(C)C)CC2)c1 | -31.9% (inactive) | –
52 | CCOC(=O)C1CCN(S(=O)(=O)c2ccc3c(c2)N(C(C)=O)CCO3)CC1 | -0.322% [at 102 µM] (inactive) | –
53 | COc1ccccc1CNc1nc2ccc(Cl)cc2n2cnnc12 | 10.9% (inactive) | –
54 | O=C(Nc1cc(Cl)cc(Cl)c1)C(NCCCO)c1ccccc1 (stereo unspecified) | 1.16% [at 102 µM] (inactive) | –
55 | COC(=O)C1(C)CC1(c1ccccc1)c1ccccc1 (stereo unspecified) | 48.6% [at 102 µM] (inactive) | –
56 | CC(=O)c1c(C)[nH]c(C(=O)COC(=O)CCOc2ccc(C)cc2)c1C | -29.8% [at 102 µM] (inactive) | –
57 | O=C(CSc1cccc[n+]1[O-])c1ccc(Cl)cc1 | – | 4.47 µM (active)
58 | C=CCn1c(-c2ccccc2OCC)n[nH]c1=S | – | 7.08 µM (active)
59 | COc1cc(NS(=O)(=O)c2ccc3c(c2)OCC(C(=O)N2CCCC2)O3)cc(OC)c1 (stereo unspecified) | 9.66% (inactive) | –
60 | COc1ccc(S(=O)(=O)N2CCOCC2)cc1NC(=O)CC1CC2CCC1C2 (stereo unspecified) | 1.4% [at 2.33 µM] (inactive) | –
61 | O=S(=O)(NCC1OCCc2ccccc21)c1ccccc1 (stereo unspecified) | -24.8% [at 2.33 µM] (inactive) | –
62 | COc1ccccc1-c1cc(C(F)(F)F)nc(S(=O)(=O)CCCC(=O)Nc2ccc(F)cc2F)n1 | -1.07% (inactive) | –
63 | CCOc1ccccc1NC(=O)CN1CCCN(Cc2cccc(Cl)c2)S1(=O)=O | 5.41% (inactive) | –
64 | O=C(Nc1ccccc1N1CCCC1)c1ccc(F)c(S(=O)(=O)N2CCOCC2)c1 | -5.62% [at 0.501 µM] (inactive) | –
65 | O=C(NCc1ccco1)C1(c2ccc(Cl)cc2)CCCC1 | -2.12% [at 102 µM] (inactive) | –
66 | COc1cc2ccccc2cc1C(=O)N(CCN(C)C)c1nc2c(F)cccc2s1 | – | 44.7 µM (active)
